Shown are actives, neighbours in structure and some others; about 1.8% of the full set was active somewhere.
VLA-4 inh: inhibition in a human VLA-4 binding assay; AID 2557; hit rate 0.2% among 330,000; inhibition, % (about 7 µM as worked out from the volumes in the protocol); VLA-4 expressing cells, ligand binding flow cytometry; P13612
Target sequence (P13612 whole entry, looked up): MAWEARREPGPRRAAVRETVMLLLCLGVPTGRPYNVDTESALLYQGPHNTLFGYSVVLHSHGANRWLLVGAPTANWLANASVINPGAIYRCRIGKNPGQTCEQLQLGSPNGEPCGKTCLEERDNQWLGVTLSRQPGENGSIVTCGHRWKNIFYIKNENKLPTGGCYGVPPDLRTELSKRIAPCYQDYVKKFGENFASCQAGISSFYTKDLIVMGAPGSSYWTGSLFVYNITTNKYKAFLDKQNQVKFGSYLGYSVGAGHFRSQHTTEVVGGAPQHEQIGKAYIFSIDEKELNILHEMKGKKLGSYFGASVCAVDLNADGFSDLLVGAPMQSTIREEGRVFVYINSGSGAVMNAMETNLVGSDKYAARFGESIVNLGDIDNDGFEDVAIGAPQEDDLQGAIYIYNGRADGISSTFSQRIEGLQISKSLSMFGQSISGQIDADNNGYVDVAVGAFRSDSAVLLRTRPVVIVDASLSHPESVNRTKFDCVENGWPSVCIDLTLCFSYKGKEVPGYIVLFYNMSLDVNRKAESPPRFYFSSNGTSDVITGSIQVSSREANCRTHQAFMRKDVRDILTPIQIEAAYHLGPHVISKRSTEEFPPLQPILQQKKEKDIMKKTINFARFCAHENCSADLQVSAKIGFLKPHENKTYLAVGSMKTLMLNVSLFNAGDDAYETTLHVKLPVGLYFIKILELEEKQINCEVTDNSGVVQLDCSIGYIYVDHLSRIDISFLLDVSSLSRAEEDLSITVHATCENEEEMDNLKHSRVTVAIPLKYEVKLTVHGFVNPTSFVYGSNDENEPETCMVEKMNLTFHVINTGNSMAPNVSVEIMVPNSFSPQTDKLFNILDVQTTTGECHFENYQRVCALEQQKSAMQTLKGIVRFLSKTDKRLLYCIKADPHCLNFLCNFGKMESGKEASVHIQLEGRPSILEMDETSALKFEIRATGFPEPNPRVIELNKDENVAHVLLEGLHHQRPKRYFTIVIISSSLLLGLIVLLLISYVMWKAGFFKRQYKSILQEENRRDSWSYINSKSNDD
PKD1 kinase inh: blocks activity of human protein kinase D1 | AID 797 | Q15139 | inhibition, % (test concentration not listed) | PKD1 kinase fluorescence polarization assay | hit rate 0.056% among 200,000
Pemphigus Ab inh: blocks pemphigus antibody binding to human desmoglein-3; hit rate 0.48% among 310,000; binding (percent of control), % at 10 µM; DSG3-coupled beads, scFv-anti-DSG3-GFP binding, flow cytometry; hits give low values;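 active means binding more than 3 SD below its plate's average and above zero; inconclusive means below that plate limit but binding exactly zero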;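 further: hits lower antibody fragment binding to DSG3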
HDAC3 inh: blocks human histone deacetylase 3; O15379; inhibition, % at 8.3 µM; recombinant HDAC3, fluorogenic peptide/trypsin coupled, fluorescence; hit rate 0.15% among 320,000; in the data active means inhibition above about 26%, passing the limit was not always enough; inconclusive means no clear call, values can overlap the other calls
GRK2 aptamer HTS: human GRK2 inhibition via aptamer displacement | inhibition of aptamer binding, % at 10 µM | hit rate 0.59% among 330,000 | P25098 | bead flow cytometry, FAM-aptamer displacement from GRK2;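 active means inhibition of aptamer binding above 40%, roughly 3 SD of noise, on plates passing a quality check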;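 further: median bead fluorescence of bound FAM aptamer so fluorescent compounds give negative values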
LANA-H2B inh: blocks KSHV LANA binding to histone H2A/H2B. Q9QR71. inhibition, % (no concentration beside the values). cell-free LANA-H2A/H2B peptide, fluorescence polarization. hit rate 0.6% among 320,000; in the data active means inhibition mostly above about 10%, no sharp cut-off; inactive means mostly below about 6.7%
The depositor's hits bear a star; ? = inconclusive; . = no result shown; + = active, no number. Unless noted, no stated cut-off is given here; in the data, active means inhibition above about 50%; inactive means the rest.

SMILES	VLA-4 inh	PKD1 kinase inh	Pemphigus Ab inh	HDAC3 inh	GRK2 aptamer HTS	LANA-H2B inh
COc1ccc(/C=N/n2c(C)nc3c([nH]c4ccccc43)c2=O)cc1CN1CCCC(C)(C)C1	0	.	108	-6	0	10
CCCC(C(=O)Nc1ccc(S(=O)(=O)N2CCCC2)cc1)c1ccccc1 (centres undefined)	-1	.	104	12	2	-4
CS(=O)(=O)C1=NSC2=NC(=O)/C(=C\c3ccc(OC(=O)c4ccco4)cc3)C(=N)N21	29	.	.	35*	0	0
c1ccc2c(c1)nnn1c3ccccc3nc21	30	2	.	1	0	-3
CC(=O)Nc1ccc(S(=O)(=O)N2CCC(C(N)=O)(N3CCCCC3)CC2)cc1	11	.	38*	-2	0	-1
Cc1c(CN2CCC(CO)(CCOc3ccccc3)CC2)[nH]c2c(Cl)cccc12	16	-1	108	18	0	17*
Cc1ccc(C(=O)OCC(=O)Nc2cc(C(C)(C)C)no2)c(C)c1	8	.	103	7	4	12*
COC(=O)Cc1cc(=O)oc2cc(OC)ccc12	2	-7	104	-40	0	67*
CN1CCN(S(=O)(=O)NC[C@H]2O[C@@H](n3cnc4c(N)ncnc43)[C@H](O)[C@@H]2O)CC1	.	.	107	.	0	.
CC(C)N(Cc1nccn1C)C(=O)CC1C(=O)NCCN1Cc1ccccc1C(F)(F)F (centres undefined)	27	-5	.	1	2	13*
Cn1c(C(=O)OCC(=O)NCc2cccs2)cc2sccc21	6	-5	40*	?	0	-3
CCOC(=O)/C(C#N)=C(/C)c1ccc(OC)cc1	2	-3	89	4	0	-3
CCOC(=O)[C@H]1[C@H]2COc3ccc(Br)cc3[C@@H]2N2C(=O)c3cc(F)c(F)cc3NC(=O)[C@@]12C	.	.	106	10	.	-5
O=C(CC1C(=O)NCCN1Cc1ccccc1C(F)(F)F)NC1CCC1 (centres undefined)	-10	.	107	-2	2	181*
Cc1c(NC(=O)C(C)OC(=O)C23CC4CC(CC(Br)(C4)C2)C3)c(=O)n(-c2ccccc2)n1C (centres undefined)	-4	1	98	0	4	2
CC(C)Sc1ccc(C(=O)Nc2ccc(F)cc2F)cn1	-9	1	68*	-1	1	-2
O=C1c2ccccc2C(=O)N1Cc1nc2ccccc2o1	5	-7	96	13	0	5
CC(=O)CSc1nnc(Cc2ccc([N+](=O)[O-])cc2)o1	-4	4	98	28*	5	0
Cc1c(N2C(=O)/C(=C/c3ccccc3)SC2=S)c(=O)n(-c2ccccc2)n1C	-4	5	89	6	0	-3
Cn1c(NNC(=O)c2ccc(C(C)(C)C)cc2)cc(=O)n(C)c1=O	4	-1	94	-6	0	-1
Cc1ccccc1Nc1nnc(SCc2cc([N+](=O)[O-])cc3c2OCOC3)s1	-6	1	98	3	2	24*
C=CCC[C@@H](Cc1ccc(F)cc1)C(=O)OC[C@H](Cc1c[nH]c2ccccc12)NC(=O)[C@H](CC=C)CC(=O)NCCO	-2	.	105	32*	0	-1
O=C(CSC1=NCCS1)NC(c1ccccc1)c1ccccc1	33	-2	99	?	0	4
O=C(/C=C/c1ccccc1)Nc1ncn[nH]1	20	14	99	-2	1	14*
Cc1cc(O)c(S(=O)(=O)c2ccccc2)c(C)c1NS(=O)(=O)c1ccccc1	-4	.	.	3	9	3
SMILES	VLA-4 inh	PKD1 kinase inh	Pemphigus Ab inh	HDAC3 inh	GRK2 aptamer HTS	LANA-H2B inh
CCOC(=O)C1CCCN(S(=O)(=O)NC[C@H]2O[C@@H](n3cnc4c(N)ncnc43)[C@H](O)[C@@H]2O)C1 (some centres undefined)	3	.	107	-3	3	+
CCc1nc2ccccc2[nH]c1=O	0	.	99	-5	2	27*
COc1cccc(C=Nc2ccc(N3CCOCC3)cc2)c1O	11	.	110	2	3	3
C/C(=N\NC(=O)CSc1nc(C)cc(C)n1)c1cccs1	11	-1	93	-2	0	25*
O=c1cc(CSc2nnc(COc3cccc4ccccc34)o2)c2ccccc2[nH]1	-8	.	89	6	2	1
CC1=NN(c2ccccc2)C(=O)/C1=C\c1ccc(Oc2ccc([N+](=O)[O-])cc2[N+](=O)[O-])cc1	-7	10	99	1	3	22*
CCOc1cc(/C=C2/NC(=O)N(CC(=O)Nc3cccc(C)c3)C2=O)ccc1OCC(N)=O	-5	1	50*	10	1	1
O=C(c1ccc(F)cc1)C1CCN(C(=S)Nc2ccccc2Cl)CC1	3	-4	92	-7	31	9
Cc1ccc(C(=O)N2CCC(C(=O)NC3CCCCCC3)CC2)cc1	-3	.	.	-2	1	-5
CCOC(=O)C1CCN(C(=O)C2CCN(S(=O)(=O)c3cc(Cl)ccc3OCC)CC2)CC1	-5	.	.	5	0	3
Nc1cc(N)nc(SCC(=O)Nc2ccccc2N2CCOCC2)n1	8	.	98	-10	1	14*
O=C(Cc1ccc(Cl)cc1Cl)NC1CCCCCC1	23	.	24*	5	1	-1
Cc1cnc(C(=O)Oc2ccc(-c3ccccc3)cc2)cn1	1	.	.	0	17	-1
COc1ccc(NC(=O)c2cc(-c3ccc(C)cc3)on2)cc1OC	14	.	100	1	0	-1
COc1ccc(/C=C(\NC(=O)c2ccco2)C(=O)NCc2ccco2)cc1	4	.	117	2	0	6
COc1ccc(/C=N/NC(=O)c2nn(-c3ccc(Cl)cc3)c(=O)c3c(N)scc23)cc1	0	-1	82*	6	3	-2
CCOc1ccc(/C(O)=C2/C(=O)C(=O)N(c3cc(C)on3)C2c2ccc(C(=O)OC)cc2)cc1 (centres undefined)	-4	-13	-31*	-2	4	-7
NC(=NC(=O)c1ccc(Cl)cc1)N1N=CCC1c1ccccc1 (centres undefined)	15	10	-11*	-1	0	-2
O=C(NC1CCCCC1)N1CCN(S(=O)(=O)c2ccc(F)cc2)CC1	3	3	104	-5	0	17*
C/C(=N\NS(=O)(=O)c1ccccc1)c1cccc(NC(=O)c2cccc(Cl)c2)c1	25	10	101	12	60*	0
CC(Nc1nc(-c2ccc(F)cc2)cs1)c1nc2cc(Cl)c(Cl)cc2n1CCCO (centres undefined)	-16	.	87*	-6	7	-3
CS(=O)(=O)C1=NSC2=NC(=O)/C(=C\c3cccn3-c3ccc(Cl)cc3)C(=N)N21	33	-6	98	0	2	48*
CCOC(=O)c1ccc(S(=O)(=O)Nc2cc(C(C)(C)C)no2)cc1	-12	-1	110	7	1	-5
CC(C)C[C@H](NC(=O)CCCn1nnc2ccccc2c1=O)C(=O)O	-17	.	100	3	0	0

Compound activity as filed in PubChem.
